# Reference: the supplement of paper PMC3334620
# The full ranking holds about 33,000 sequences; the median of “E-score (-0.5 to 0.5)” is about -0.016, and the highest 2% start at about 0.31. The full list was thinned out, with the highest values kept by preference.
# Target: Cst6 (UniProt P40535)
# Experiment: PBM E-score (8-mer binding enrichment) (E-score (-0.5 to 0.5)); higher = stronger / more preferred TF binding
# Conditions: protein concentration: 200 nM; construct: GST-DNA-binding domain
# Experimental: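 Universal 'all 10-mer' protein binding microarrays (Agilent AMADID 015681) probed with GST-tagged S. cerevisiae TFs (full-length or DBD) made by in vitro transcription/translation (PURExpress), about 100-200 nM. Bound TF was detected with fluorescent anti-GST. Each ungapped 8-mer (which stands for itself and its reverse complement) is scored by the PBM enrichment score (E-score), a modified Wilcoxon-Mann-Whitney statistic from -0.5 to +0.5, computed with the Universal PBM Analysis Suite. Scale: above 0.35 generally sequence-specific binding.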
# UniProt P40535, sequence (P40535 whole entry): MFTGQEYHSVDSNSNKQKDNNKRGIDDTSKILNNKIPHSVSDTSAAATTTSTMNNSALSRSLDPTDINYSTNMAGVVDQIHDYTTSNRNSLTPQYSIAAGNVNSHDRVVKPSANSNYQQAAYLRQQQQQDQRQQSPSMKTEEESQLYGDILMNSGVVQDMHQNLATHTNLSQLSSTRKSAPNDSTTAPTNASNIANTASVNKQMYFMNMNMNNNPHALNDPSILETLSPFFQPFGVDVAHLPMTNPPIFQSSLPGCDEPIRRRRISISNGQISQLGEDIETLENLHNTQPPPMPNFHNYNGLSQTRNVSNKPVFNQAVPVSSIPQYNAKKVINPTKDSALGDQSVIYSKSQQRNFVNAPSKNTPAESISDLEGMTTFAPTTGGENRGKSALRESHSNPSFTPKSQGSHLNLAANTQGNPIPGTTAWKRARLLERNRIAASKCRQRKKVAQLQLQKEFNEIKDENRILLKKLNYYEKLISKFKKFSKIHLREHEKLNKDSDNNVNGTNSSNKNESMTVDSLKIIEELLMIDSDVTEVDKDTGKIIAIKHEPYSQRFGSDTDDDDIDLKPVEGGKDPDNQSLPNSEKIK
row,Sequence,PBM E-score
1,GAGACACA,-0.0694
2,AACACCTC,-0.0672
3,CCAATGAA,-0.187
4,ACATATTA,0.312
5,AGTCATAG,0.0637
6,GCCATCAA,-0.169
7,GCTATGAC,0.332
8,GTGACTCA,0.228
9,GAGGGCTA,-0.27
10,TCATAACA,0.311
11,TAATATGA,0.305
12,GGAGTTTA,0.00491
13,CTGCCGTA,0.0163
14,AGGCTGGC,-0.195
15,ATAAATTA,0.373
16,ACTCACGA,-0.053
17,ATACGGCG,0.36
18,AGGGCGTG,-0.115
19,ACGTACGT,0.311
20,CGTGACTC,-0.1
21,CTACTCCC,-0.156
22,ATGTCGCA,-0.0497
23,GTCACTGA,0.281
24,GGGAAAAC,-0.0343
25,TAATATTA,0.391

row,Sequence,PBM E-score
1,CTCATTAA,0.0741
2,CACGTCAG,0.449
3,TCTTAAGA,0.0388
4,CTGAAATC,0.0366
5,GCCGGCAA,-0.108
6,ATAAGAAA,0.327
7,AACGTCGT,0.0196
8,GGCTCCCC,-0.226
9,CAATAGGA,-0.0291
10,ATACGTAT,0.376
11,AAAATGAA,0.155
12,CAATGACG,0.469
13,AAGCTCAC,-0.167
14,TGCTACAA,0.0326
15,ATTACGGG,0.00617
16,AATTACAC,0.116
17,GCACCTGC,-0.114
18,CAGTCATC,-0.0341
19,CCATTACA,0.225
20,CACACAGG,0.0469
21,CCTACGTA,0.297
22,AACGCAAG,0.00296
23,GAAACCTA,-0.148
24,GACGGGTA,-0.0938
25,AACAATAA,0.204

row,Sequence,PBM E-score
1,CGTCACAC,0.414
2,GCACAGAA,0.109
3,ATACGTAC,0.198
4,AATTGTCG,0.0471
5,CTGTAAGA,0.0332
6,GCGGTGAC,0.345
7,GCGTAACA,0.195
8,GGTAATTA,0.215
9,CTTACGCA,0.249
10,AACTGATT,0.0959
11,CTGTCACA,0.0581
12,ACGTGACT,0.00931
13,CCCAGGGC,-0.337
14,CTGACGTA,0.489
15,TAATATCA,0.319
16,GGAACGCA,-0.112
17,CCATGACC,0.0749
18,ATGACGAG,0.398
19,CCGTTATA,-0.00095
20,ATTATATG,0.306
21,AGGTATTC,0.0784
22,TATCGTCA,0.397
23,CCTGGATC,-0.334
24,AGTGCGGC,0.173
25,AAACAGGT,0.0221

row,Sequence,PBM E-score
1,AATGATGG,0.186
2,ACGTAAGC,0.381
3,ACATCAAG,0.207
4,AGAACGTC,0.142
5,ATCATTAG,0.19
6,CATTGCGC,0.0683
7,ACTCATAG,0.152
8,GCTCGTCA,0.238
9,TATTAATA,0.0736
10,TATAAATA,0.294
11,ACGGATAC,0.115
12,ATTGATTC,0.178
13,ACGTTATA,0.31
14,CAGATAAA,0.051
15,CACAATCA,0.17
16,CGCAATTA,0.18
17,CATATAAG,0.146
18,ACAACCAT,0.325
19,GAGCTAAA,-0.0615
20,TGATCGCA,0.0445
21,AACATCAG,0.183
22,TCATGACA,0.392
23,CCAAGGCC,-0.19
24,CAGTGACA,0.248
25,AATAAATA,0.39

row,Sequence,PBM E-score
1,GAACGGTC,-0.223
2,GGGTGACA,0.243
3,TACCTGCA,-0.0618
4,GCATCGAA,-0.0745
5,ACGGCATC,0.375
6,CTGTCATC,0.186
7,CCTTACCC,-0.0626
8,ATGAGGTG,0.174
9,CACCGTTC,-0.0919
10,AATGATAT,0.322
11,CAAAGGTG,-0.0715
12,TGATATCA,0.426
13,ACGCGGCT,0.248
14,GGGTGTAC,-0.185
15,ATTGACAG,0.0614
16,GATCGGAC,-0.0973
17,CAGCTCTC,-0.172
18,ATATGTCA,0.404
19,CTATATTA,0.333
20,CGGTCATA,0.298
21,AGACGTCC,-0.00823
22,GGAAGGCC,-0.136
23,ACGTCATA,0.494
24,CATCGTAG,0.00214
25,GTTTATTA,0.164

row,Sequence,PBM E-score
1,CCCGTCAG,-0.282
2,CATTAGCG,-0.0563
3,GCAAATGC,0.0351
4,CTCCTTTA,-0.251
5,GGGAAAGA,-0.0768
6,GGCGTCAA,0.263
7,CGACCTAA,0.11
8,AAATTATT,0.314
9,ACGTTATC,0.269
10,CCTTCGAG,-0.21
11,ACGGGTCA,-0.0243
12,TATTACGA,0.283
13,AGCCGGCT,-0.193
14,CTCATTGA,-0.0286
15,TGATATAA,0.323
16,CCTGACGA,0.182
17,ATGATGTG,0.333
18,ACGACGTG,0.061
19,ACTACACA,0.17
20,CTACGCAA,0.119
21,CGTGATGA,0.297
22,CATGTCAG,0.144
23,ATTTTTAA,0.293
24,ACGCCGAA,0.0504
25,AGTAATGC,0.0951

row,Sequence,PBM E-score
1,CATTATCG,0.0831
2,CGATATCA,0.145
3,GGACGTAA,0.279
4,CTTCCAAC,-0.0988
5,CCTTGCAA,-0.186
6,CCAAGGAG,-0.0523
7,GTATGTAA,0.282
8,TGACAACA,0.346
9,TACATCAA,0.283
10,ATGTCACA,0.375
11,ATGTAATA,0.415
12,CGTTATGA,0.0852
13,GAGGTGAA,-0.0049
14,CGACATCG,-0.122
15,GATAGCGC,-0.152
16,AGTTGCTG,-0.0492
17,AAGTGAAG,-0.0822
18,GGACGGAA,-0.119
19,CCGTATGA,0.226
20,AAATGATA,0.304
21,CTTTGTTC,0.126
22,TATCGTGA,0.0604
